These results are taken from PubChem BioAssay AID488890 (Southern Research Specialized Biocontainment Screening …, 2010).

About 1,300 (0.41%) of roughly 320,000 compounds were called active. Inconclusive results (about 3%) are left out. How the calls were made is not given here. The list is a sample of the results. Results with a measured potency or affinity are listed apart.

The assay is described as follows: growth inhibition of non-replicating M. tuberculosis (AID 488890).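 Further: plate controls were DMSO cells for no effect and high antibiotic wells for full effect.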 The conditions noted are these: Mycobacterium tuberculosis non-replicating, at 25 µM, stronger effect = higher value.
As usually defined, the inhibition is the drop in the measured response relative to a control, in per cent. In the case of `CC(NC(=O)CC1Sc2ccccc2NC1=O)c1ccccc1` (stereo not given), the inhibition turned out to be 0.31%.

As for `CCN(CC)C(=O)C(=O)N/N=C/c1ccc(C(=O)OC)cc1`, the inhibition was -0.1%.

Consider `CCOc1cc2c(cc1OCC)C(c1ccc(C(=O)O)cc1)NCC2` (stereo not given), for which the inhibition was -6.9%.

On to `N/C(=N/OC(=O)c1cccc([N+](=O)[O-])c1)c1cccc([N+](=O)[O-])c1`, for which the inhibition was determined as 18.3%.

With `Cc1cccc(C(=O)O/N=C(\N)c2cccc([N+](=O)[O-])c2)c1`, the inhibition was 75%.

Consider `COc1ccc(C(CNC(=O)c2cccc(NC(=O)c3cccs3)c2)N2CCCC2)cc1` (stereo not given), for which the inhibition is 27.7%.

`Cn1nc(-c2ccccn2)nc2c(=O)n(C)c(=O)nc1-2`: the inhibition is 74.7%.

Take `CCn1nc(-c2ccccc2)nc2c(=O)n(C)c(=O)nc1-2`: the inhibition was -28.8%.

Take `CC1(C)CN(c2ccc(Br)cc2Br)C1=O`: the inhibition was 8.63%.

Turning to `CCOC(=O)N1CCN(S(=O)(=O)c2ccc(C(=O)N(CCCN(C)C)c3nc4cc(OC)ccc4s3)cc2)CC1`, the inhibition was 8.58%.

As for `OCc1ccc(O)c2ncccc12`, the inhibition amounted to 26%.

In the case of `Oc1ccc(CNc2ccccc2F)c2cccnc12`, the inhibition was found to be 38.5%.

Turning to `CCCn1c(C(C)Nc2nc(-c3ccc(C)cc3)cs2)nc2cc(Cl)c(Cl)cc21` (stereo not given), the inhibition turned out to be 17.9%.

As to `COc1ccccc1NC(=O)Cn1cnc2sc(C(=O)Nc3cc(OC)c(OC)c(OC)c3)c(C)c2c1=O`, the inhibition is -13%.

On to `Cc1ccc(NC(=S)N2CCC(NC(=O)C3CCCCC3)CC2)cc1C`, for which the inhibition was -8.16%.

`Cc1nn(CC(=O)NCc2cc3ccccc3[nH]2)c(C)c1[N+](=O)[O-]`: the inhibition is -11.5%.

For the molecule `O=C(CNC(=O)c1ccco1)OCc1ccc(C(=O)c2ccccc2)cc1`, the inhibition came out at 74.7%.

As to `O=C(Nc1ccc(OC(=O)c2ccco2)cc1)c1ccco1`, the inhibition is 53.6%.

Turning to `O=C(CNC(=O)c1ccco1)NCC(=O)OCc1ccc(C(=O)Oc2ccc(Cl)cc2)cc1`, the inhibition was determined as 5.36%.

Regarding `COC(=O)c1ccc(NC(=O)c2ccc(NC(=O)c3ccco3)cc2)cc1`, the inhibition stood at 9.4%.

In the case of `O=C(CCN1C(=O)/C(=C\c2ccccc2)SC1=S)NNC(=O)c1ccccc1O`, the inhibition is -13.1%.

As to `CN(C)CCCNC1CS(=O)(=O)CC1O` (stereo not given), the inhibition was -14.7%.

For `CCOC(=O)C1=C(C)NC2=C(C(=O)CC(C)(C)C2)C1c1ccc2c(c1)CCCN2C` (stereo not given), the inhibition came out at 58.9%.

Consider `COCCN1C(=O)/C(=C/c2c(OC)cc(OC)cc2OC)C(=O)N(c2ccccc2)C1=O`, for which the inhibition was 2.58%.

Take `Cc1cccc(NC(=O)CC(=O)Nc2cccc(C)c2)c1`: the inhibition was determined as 17.8%.

For `CCOC(=O)c1c(NC(C)=O)sc2c(OC)c(Br)ccc12`, the inhibition is 3.98%.

Take `CCOC(=O)c1c(NC(C)=O)sc2c(O)c(Br)ccc12`: the inhibition came to 33.9%.

Take `Cc1onc(-c2c(F)cccc2Cl)c1C(=O)N(Cc1ccccc1)C(C)C`: the inhibition turned out to be 7.25%.

Turning to `CC1CC(C)CN(S(=O)(=O)c2ccc3oc(=O)ccc3c2)C1` (stereo not given), the inhibition is -8.91%.

`COC(=O)c1ccccc1NC(=O)CCCn1nc([N+](=O)[O-])cc1C`: the inhibition was 1.55%.

In the case of `CC1CCC(NC(=O)c2cc3ccccc3cc2O)CC1` (stereo not given), the inhibition was determined as 38.1%.

Take `COC(=O)c1cc2c(C)c(C)c3ccccn3c-2c1C(=O)OC`: the inhibition was determined as 2.38%.

Consider `CC(C)OC(=O)c1cccc2c1C(=O)c1ccccc1-2`, for which the inhibition was 1.02%.

For the molecule `Cc1cc(C(=O)CCC(=O)Nc2ncccc2C)c(C)s1`, the inhibition stood at 25.8%.

On to `CS(=O)(=O)N1CCc2cc(S(=O)(=O)Nc3ccc4c(c3)OCCO4)ccc21`, for which the inhibition was 5.57%.

Regarding `Cc1cccc(OCC(=O)Nc2nnn(C)n2)c1C`, the inhibition came out at 7.29%.

For the molecule `CCn1nnc(NC(=O)COc2ccc([N+](=O)[O-])cc2)n1`, the inhibition is 15.6%.

Regarding `Cc1ccc(OCC(=O)Nc2nnn(C)n2)c(C)c1`, the inhibition is -10.8%.

`CCOc1ccc(C(=O)Nc2nnn(CC)n2)cc1`: the inhibition is -19.1%.

In the case of `NC(N)=NS(=O)(=O)c1ccc(NC(=S)NC(=O)c2ccc(Br)cc2)cc1`, the inhibition was 2.25%.

Turning to `CN(C)CCC#CC1(O)c2ccccc2-c2ccccc21`, the inhibition was -5.2%.

Take `CCc1ccc(CNC(=O)c2ccc3nc(C4CCCCC4)oc3c2)nc1`: the inhibition stood at 56.5%.

On to `O=C1c2ccccc2C(=O)N1CC#CCN1CCN(C(c2ccccc2)c2ccccc2)CC1`, for which the inhibition is -1.98%.

As for `c1ccc(CCc2nc(-c3cccnc3)no2)cc1`, the inhibition turned out to be 20%.

Turning to `c1ccc(Cc2nc(-c3ccccn3)no2)cc1`, the inhibition worked out at 16.8%.

For `c1ccc(-c2noc(CC3CCCCC3)n2)cc1`, the inhibition came to 69.6%.

Turning to `c1ccc(-c2noc(C3CCCCC3)n2)nc1`, the inhibition is 18.3%.

In the case of `CC(=O)CC1=NC(C)(C)Cc2ccccc21`, the inhibition was 0.57%.

With `c1ccc(CNc2ccc3ccccc3n2)nc1`, the inhibition came out at 21.1%.

As to `COc1cc2c(cc1NC(=O)COC(=O)C1CC(=O)N(Cc3ccco3)C1)oc1ccccc12` (stereo not given), the inhibition is 6.37%.

Turning to `Cc1ccc(-n2c(-c3ccncc3)nnc2-c2cccs2)cc1`, the inhibition was -0.27%.

Regarding `COc1ccccc1N1CCN(C(=O)c2cc(C(=O)N3CCN(c4ccccc4OC)CC3)cc([N+](=O)[O-])c2)CC1`, the inhibition was 12.5%.

Consider `O=C(c1ccc([N+](=O)[O-])s1)N1CCN(c2ccccc2)CC1`, for which the inhibition is -13.2%.

On to `O=C(c1cccc([N+](=O)[O-])c1)N1CCN(c2cccc(Cl)c2)CC1`, for which the inhibition turned out to be 38.1%.

Regarding `COc1ccccc1N1CCN(C(=O)c2ccc(Br)s2)CC1`, the inhibition was determined as 70.2%.

Regarding `NC(=O)CCn1ccc2ccccc21`, the inhibition was found to be 2.82%.

Take `Cc1cc(C)n(C(=O)c2ccc(C)c(S(=O)(=O)N3CCCCC3)c2)n1`: the inhibition is -9.14%.

With `Cc1ccc(C(C)C)cc1OCC(=O)NNC(=O)Nc1ccccc1`, the inhibition is -5.51%.

For the molecule `COc1ccc(C(=O)NNC(=O)C(=O)Nc2ccc(C)c(Cl)c2)cc1`, the inhibition is 73%.

On to `Cc1c(Cl)cccc1NC(=O)CCC(=O)NNC(=O)c1ccccc1Cl`, for which the inhibition was found to be 3.92%.

With `Cc1c(Cl)cccc1NC(=O)CNC(=O)c1ccccc1F`, the inhibition stood at 17.3%.

Turning to `Cc1cc(NC(=O)c2ccccc2C)ccc1NC(=O)c1ccccc1Cl`, the inhibition is -10.5%.

`Cc1ccc(S(=O)(=O)NCC(=O)NCC(=O)OCc2c(F)cccc2Cl)cc1`: the inhibition was -16.7%.

In the case of `COC(=O)c1c(NC(=O)c2cccc([N+](=O)[O-])c2)sc(C(N)=O)c1C`, the inhibition was found to be 51.4%.

For the molecule `COc1cc(/C=N/NC(=O)c2ccc(N)cc2)ccc1OC(=O)c1cccc(C)c1`, the inhibition is 35.7%.

As to `CCN(C(=O)COC(=O)c1cc2ccccc2cc1O)C1CCS(=O)(=O)C1` (stereo not given), the inhibition stood at 9.53%.

As to `CC(C)CC(NC(N)=O)C(=O)Nc1ccc(Cl)c(Cl)c1` (stereo not given), the inhibition was 13.8%.

With `CCNC(=O)/N=C1/NC(=O)C(C(C)C)O1` (stereo not given), the inhibition turned out to be 0.48%.

`CC(C)(C)NC(=O)Cn1cc(C(=O)c2ccccc2F)c2ccccc21`: the inhibition was 0.38%.

`CCCCOc1ccc(-c2nc(/C=N/c3nccs3)c(O)o2)cc1`: the inhibition came out at 62.2%.

For `CN=Cc1nc(-c2ccccc2)oc1O`, the inhibition was found to be 10.9%.

Turning to `O=C(O)CN(Cc1ccccc1)S(=O)(=O)c1ccc2c(c1)OCCO2`, the inhibition is -8.61%.

With `CC1CN(C(=O)c2ccc(COc3ccc(C(C)C)cc3)o2)CC(C)O1` (stereo not given), the inhibition was 54.3%.

Take `COc1ccc(NC(C)=O)cc1NC(=O)CSc1nnc(-c2ccc(F)cc2)n1N`: the inhibition is -6.88%.

Take `O=[N+]([O-])c1ccc(NC(=S)N2CCc3ccccc3C2)cc1`: the inhibition is -1.08%.

As to `CC[n+]1c(/C=C(\C)SC)sc2ccccc21`, the inhibition stood at 0.12%.

As to `CC[n+]1c(/C=C(/C)SC)sc2ccccc21`, the inhibition worked out at 67%.

In the case of `CCn1c(N2CCN(C(=S)NCCc3ccccc3)CC2)nc2ccccc21`, the inhibition is 63.9%.

Consider `Cc1[nH]c2ccc(OC(F)(F)F)cc2c1CCNCc1cccc([N+](=O)[O-])c1`, for which the inhibition worked out at 77.6%.

For `COc1ccc2[nH]c(C)c(CCNCc3cn(C)c4ccccc34)c2c1`, the inhibition is 60.3%.

As to `CC1=C(CCN2CCN(C(C)C)C(CCO)C2)C(C)(C)CCC1` (stereo not given), the inhibition stood at 12.7%.

For `CC1=C(CCN2CCN(C3CCCC3)C(CCO)C2)C(C)(C)CCC1` (stereo not given), the inhibition is 54.5%.

For the molecule `CCOc1ccccc1NC(=S)N1CCC(c2nc3ccccc3o2)CC1`, the inhibition came to 29.4%.

`COc1ccc(NC(=O)Cn2nnc(C(=O)NCc3ccco3)c2N)cc1`: the inhibition is -3.46%.

`CCCC1(CCC)NC(=O)NC1=O`: the inhibition stood at 36.8%.

`O=C(CCc1ccccc1)NCc1ccncc1`: the inhibition was determined as 7.15%.

On to `Cc1nc(Nc2ccc(S(N)(=O)=O)cc2)oc1C`, for which the inhibition is 71.4%.

`CSc1ccc(C(=O)C2CCCN(C(=O)c3ccc4c(c3)OCO4)C2)cc1` (stereo not given): the inhibition was found to be 71.2%.

Take `CSc1ccc(C(=O)C2CCCN(C(=O)c3nonc3C)C2)cc1` (stereo not given): the inhibition is 62.8%.

For the molecule `C=CCN(CC=C)C(=O)C1CC(=O)N(c2ccc(Br)cc2)C1` (stereo not given), the inhibition is 0.89%.

On to `O=c1cc(NS(=O)(=O)c2ccccc2)nc(SCc2c(Cl)cccc2Cl)[nH]1`, for which the inhibition was -0.92%.

As to `O=C(NNc1cccc(Cl)n1)Nc1ccc(F)cc1`, the inhibition is 9.17%.

For `CCCCC(=O)N(CCOC)c1nnc(-c2ccc(OC)cc2)s1`, the inhibition was 11.8%.

As for `CCC(=O)N1c2ccc(S(=O)(=O)N3CCN(CC)CC3)cc2CC1C` (stereo not given), the inhibition is -2.95%.

Take `Cc1nc2c(=O)oc3ccccc3c2n1-c1ccccc1`: the inhibition was 66.8%.

For `Cn1c(C(F)(F)F)nc2c(=O)oc3ccccc3c21`, the inhibition worked out at 71.2%.

As to `Cc1cc(Cl)c2oc(C(=O)N3CCN(c4cccc(C)n4)CC3)c(C)c2c1`, the inhibition worked out at 22.3%.

For the molecule `CCOC(=O)N1CCC(=NNC(=O)c2cc3ccccc3cc2O)CC1`, the inhibition came out at 31.9%.

As to `O=C(NN=C1CCCC1)c1ccccc1O`, the inhibition worked out at 8.13%.

Consider `Cc1ccc(Cn2c(=N)n(CC(O)c3ccco3)c3ccccc32)cc1` (stereo not given), for which the inhibition came out at 18.9%.

For the molecule `N=c1n(Cc2ccccc2)c2ccccc2n1CC(O)c1ccco1` (stereo not given), the inhibition was 2.91%.

Regarding `CC1CCC/C(=C\Nc2ccc(O)cc2)C1=O` (stereo not given), the inhibition was found to be 13.7%.

As for `CC1CCC/C(=C\Nc2ccc(C(=O)O)cc2)C1=O` (stereo not given), the inhibition is -12.5%.

`O=C1c2cccc(OCC(=O)N3CCCc4ccccc43)c2CCN1Cc1cccnc1`: the inhibition came out at 15.4%.

Regarding `O=C(NC1CCCCC1)c1cc(-c2cccs2)on1`, the inhibition was found to be 43.1%.

Regarding `O=C(NC1CCCC1)c1cc(-c2ccccc2O)on1`, the inhibition was 4.68%.

Consider `CN(Cc1cccs1)C(=O)COC(=O)CNC(N)=O`, for which the inhibition amounted to 2.55%.

On to `CCc1ccc(C(=O)c2cncc(Br)c2)cc1`, for which the inhibition stood at 70%.

With `O=C(c1ccccc1)c1cncc(Br)c1`, the inhibition turned out to be 19%.

Regarding `Cc1ccc(C)n1-c1ccc(N2CCOCC2)c([N+](=O)[O-])c1`, the inhibition was -3.61%.

As for `Cc1nn(C)c(C)c1NC(=S)Nc1ccc(S(=O)(=O)Nc2ncccn2)cc1`, the inhibition is -12.7%.

For `CCC/C=C(\CCC)C(NC(=O)CCc1ccccc1)c1ccc(C(F)(F)F)cc1` (stereo not given), the inhibition was -8.64%.

In the case of `Cc1ccc(O)c(C)c1`, the inhibition was -0.5%.

In the case of `Cc1cc(C(c2ccc(O)cc2)c2cc(C)c(O)cc2C)c(C)cc1O`, the inhibition was 19.6%.

Regarding `CN(C)CCCn1c(-c2ccccc2)nc(=S)c2c1CCCC2`, the inhibition came to 3.62%.
